According to PubChem BioAssay AID1903 (Southern Research Specialized Biocontainment Screening …, 2009):
Hit rate of the full screen: of about 310,000 compounds, about 1,200 (0.39%) were called active. No rule for the calls is given here. Only a sample is shown. Measured potencies and affinities stand elsewhere.

molecular target: Large T antigen (Simian virus 40) (UniProt P03070); test: TAg ATPase/helicase activity blockers – biochemical (AID 1903); details: SV40 large T antigen ATPase/helicase inhibition assay; at 20 µM; hits give high values
Sequence (P03070 whole entry, looked up): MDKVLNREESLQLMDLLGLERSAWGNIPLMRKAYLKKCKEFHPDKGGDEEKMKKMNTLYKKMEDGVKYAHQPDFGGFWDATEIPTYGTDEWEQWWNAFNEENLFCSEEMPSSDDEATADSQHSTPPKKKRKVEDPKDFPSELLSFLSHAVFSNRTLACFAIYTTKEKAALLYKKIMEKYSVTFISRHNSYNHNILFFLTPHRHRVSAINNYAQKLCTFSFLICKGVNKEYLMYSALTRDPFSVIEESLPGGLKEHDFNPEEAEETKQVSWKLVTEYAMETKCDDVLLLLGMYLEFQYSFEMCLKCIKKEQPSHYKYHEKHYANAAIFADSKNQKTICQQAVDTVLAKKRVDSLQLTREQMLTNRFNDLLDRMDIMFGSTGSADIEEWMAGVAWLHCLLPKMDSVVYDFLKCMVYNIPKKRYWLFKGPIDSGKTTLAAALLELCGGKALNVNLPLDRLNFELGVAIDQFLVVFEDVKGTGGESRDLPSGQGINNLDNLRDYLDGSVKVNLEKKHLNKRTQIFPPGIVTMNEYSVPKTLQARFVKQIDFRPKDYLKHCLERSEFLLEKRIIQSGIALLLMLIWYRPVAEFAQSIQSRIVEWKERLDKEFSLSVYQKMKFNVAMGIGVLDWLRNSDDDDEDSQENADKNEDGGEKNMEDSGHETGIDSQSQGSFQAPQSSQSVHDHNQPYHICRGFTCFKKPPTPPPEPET

inhibition, inactive:
CNC(=O)COc1coc(CN2CCN(c3ccc(OC)cc3)CC2)cc1=O 21.7%, COc1ccc(-n2ccnc2SCC(=O)Nc2ccccc2)cc1 15%, CC(=O)c1ccc(N2CCN(C(=O)Cc3cccs3)CC2)cc1 1.64%, Cc1ccc2cccnc2c1N 5.53%, Cc1ccc2nc(C)c(C)nc2c1N 17.3%, Cc1cccc(-c2nnc(NC(=O)c3ccco3)s2)c1 8.94%, CN(c1ccc(F)cc1)S(=O)(=O)c1ccc2[nH]cc(C(=O)O)c(=O)c2c1 5.14%, COc1cccc(C(=O)Nc2c3c(nn2-c2ccc([N+](=O)[O-])cc2)CS(=O)(=O)C3)c1 3.72%, CCN(CC)C(=O)CSc1nc2ccc(NC(=O)CSc3nnc(N)s3)cc2s1 5.67%, CCN(CC)S(=O)(=O)c1cccc(NC(=O)CSc2nnc(N)s2)c1 2.59%, Cc1cccc(OCC(=O)NNC(=O)CCc2ccccc2)c1 15.5%, Nc1ccc(S(=O)(=O)NNC(=O)C(=O)NNc2ccccn2)cc1 11.5%, Cn1c(=O)c2c(nc(N3CCOCC3)n2CCSc2ncccn2)n(C)c1=O 12.4%, COc1cc(SC#N)ccc1N=Cc1c(C)[nH]n(-c2ccc(Cl)cc2)c1=O 17.5%, COc1ccc(N=Cc2c(O)n(-c3cccc(C)n3)c(=O)c3ccccc23)c(OC)c1 13.7%, COc1cccc(N=Cc2c(O)n(-c3cccc(C)n3)c(=O)c3ccccc23)c1 18%, COc1cc(S(=O)(=O)Nc2ccc(C)cc2)ccc1N=Cc1c(C)[nH]n(-c2ccc(C)cc2)c1=O 2.78%, COc1cc(SC#N)ccc1N=Cc1c(C)[nH]n(-c2ccc(C)c(C)c2)c1=O 35.9%, COc1ccccc1N=Cc1c(C)[nH]n(-c2ccc(C)cc2C)c1=O 27.4%, CCON1C(=O)CN(C(=O)OC)C1c1ccc(Cl)cc1Cl (stereo unspecified) 19.9%, Cc1ccccc1NC(=O)Cn1nnc2sc3c(c2c1=O)CC(C)(C)OC3 7.47%, O=C(Nc1ccc(S(=O)(=O)N2CCCCC2)cc1)C1CC(=O)N(Cc2ccccc2)C1 (stereo unspecified) 16.5%, CSC1=NCCCN1C(=O)c1c(-c2ccccc2Cl)noc1C 10.2%, O=C(O)C1CCCC[C@H]1C(=O)Nc1ncc([N+](=O)[O-])s1 (stereo partly specified) 3.81%, COc1ccc(CCNC(=S)Nc2ccc(C(C)C)cc2)cc1 13.7%, CC(/C=C1\SC(=S)N(CC(=O)O)C1=O)=C\c1ccccc1 19.5%, CC(=C\c1ccccc1)/C=C1/SC(=S)N(CCC(=O)O)C1=O 0.31%, Cc1ccc(-c2n[nH]c(=S)n2C)cc1 14.5%, Cc1ccc(S(=O)(=O)c2c(C)nn(-c3ccccc3)c2OC(=O)c2ccc(Br)o2)cc1 6.66%, O=C(Nc1nc2ccccc2n1Cc1ccccc1)c1ccco1 -0.22%, CCCCC/C(=N\NC(=O)CCC(=O)NCc1ccccc1)c1ccccc1 -0.61%, CCC/C(=N\NC(=O)CCC(=O)NCc1ccccc1)c1ccccc1 8.82%, Cc1ccc(-c2nc(CSCC(=O)NCCCN3CCOCC3)c(C)o2)cc1 26.4%, CN(C)c1ccc(C2OC(=O)C3(CCCC3)C(=O)C2(C)C)cc1 (stereo unspecified) 1.45%, COc1cc(C(=O)OCCN2CCOCC2)ccc1O 25.1%, COc1cc(C(=O)OCCCN2CCOCC2)ccc1O 30.9%, COCCOc1ccc(C(F)(F)F)cc1NC(=O)c1ccc(C(F)(F)F)cc1 2.65%, C=C(c1ccc(O)cc1)c1ccc(O)cc1 12.5%, Oc1ccc(Oc2ccc(Oc3ccc(O)cc3)cc2)cc1 11.2%, COc1ccc2[nH]c(C(=O)NCCc3ccccc3)cc2c1 6.64%, O=C(CCSc1ccc(Cl)cc1)N1CCOCC1 23.4%, O=C(CCCOc1ccccc1)N1CCN(c2ccc(F)cc2)CC1 0.74%, Cc1ccc(OCCC(=O)OCC(=O)N2CCN(S(=O)(=O)c3ccc(C)cc3)CC2)cc1 10.3%, Cc1ccc(OCCC(=O)OCC(=O)N2CCN(S(=O)(=O)c3ccc(Cl)cc3)CC2)cc1 30.2%, O=C(CCCOc1ccccc1)N1CCN(c2ccccc2)CC1 -0.15%, CCOC(=O)N1CCN(c2ccc([N+](=O)[O-])cc2)CC1 5.56%, O=C(CCSc1ccccc1)N1CCN(c2ccccc2)CC1 8.73%, CCOC(=O)N1CCN(c2ccc(Cl)cc2)CC1 24.6%, COc1ccc(OC)c(CCNC(=O)c2ccc3c(c2)N(Cc2ccccc2)CCS3)c1 -0.13%, O=C(CNC(=O)c1cccc(F)c1)OCC(=O)N1CCCc2ccccc21 7.9%, Cc1ccc(NS(=O)(=O)c2ccc(CCC(=O)NCCCOC(C)C)cc2)cc1 5.53%, COc1ccc(S(=O)(=O)c2nnn(-c3cccc(OC)c3)c2N)cc1 22.2%, O=[N+]([O-])c1ccc(-n2cccc2/C=N/Nc2nc(N3CCCCC3)nc(N3CCCCC3)n2)cc1 9.66%, O=C(CNC(=O)c1ccccc1F)OCC(=O)N1CCCCC1 7.93%, Cc1cc(C)c(S(=O)(=O)c2ccccc2C)c(N(C)C)n1 21.5%, COc1cc(/C=C2\SC(=S)N(CCC(=O)Nc3ccc(O)cc3)C2=O)cc(OC)c1OC 5.27%, O=C(Nc1ccc2c(c1)OCO2)c1ccc(NC2CC2)c([N+](=O)[O-])c1 12.5%, CCn1c(-c2nn(-c3ccccc3)ccc2=O)n[nH]c1=S 9.69%, COc1ccc(NS(=O)(=O)c2cccc(C(=O)NCC(c3ccccc3OC)N3CCCC3)c2)cc1 (stereo unspecified) 5.32%, COc1ccc(N2CCN(C(=O)COC(=O)CCOc3ccc(C)cc3)CC2)cc1 10.6%, COc1cc(OC)cc(C(=O)NCC(=O)N2CCCCC2)c1 4.74%, O=C(COc1cccc(C(F)(F)F)c1)N1CCN(c2ccccc2O)CC1 22.7%, O=C(C1CC1)N1CCN(c2ccc([N+](=O)[O-])cc2)CC1 12.1%, COc1ccc(C(=O)NCC(=O)N2CCN(c3ccc(Cl)cc3)CC2)cc1 10.9%, Cc1ccc(OCCCC(=O)N2CCOCC2)cc1 0.37%, COc1ccc(OCC(=O)N2CCN(c3cccc(C(F)(F)F)c3)CC2)cc1 17%, O=C(C1CC1)N1CCN(c2ccc(F)cc2)CC1 2.25%, c1ccc(Nc2nc(-c3ccccc3)ns2)cc1 -2.89%, CSc1nnc2c(n1)OC(c1cccn1C)N(C(C)=O)c1ccccc1-2 (stereo unspecified) 15.3%, Cn1cnc(S(=O)(=O)NCc2ccccc2)c1 6.21%, Cc1ccc(C(=O)Nc2ccc(S(=O)(=O)N3CCOCC3)cc2)cc1C 0.36%, O=C(CNC(=O)c1ccc(Br)cc1)OCC(=O)c1ccccc1 11.9%, Cc1ccc(C(=O)NCC(=O)N2CCN(c3ncccn3)CC2)s1 -1.43%, O=C(NCc1ccco1)C(c1ccncc1)N(C(=O)Cc1cccs1)c1ccccc1 (stereo unspecified) 7.67%, Cc1cccc(Nc2ncc3c(n2)CC(C)CC3=O)c1 (stereo unspecified) 7.64%, CCOc1ccccc1NC(=S)N1CCN(c2ccccc2)CC1 3.57%, CCOc1ccccc1NC(=S)N1CCN(c2ccc(OC)cc2)CC1 7.58%, CN(Cc1ccco1)S(=O)(=O)c1ccc(CN2C(=O)c3cccnc3C2=O)s1 16.5%, CCOc1ccc(NC(=O)NCC2CCN(c3ccc(OC)cc3)C2)cc1 (stereo unspecified) 22.4%, COc1ccc(N2CCC(CNC(=O)Nc3ccc(C)c(C)c3)C2)cc1 (stereo unspecified) 9.39%, COc1ccc(N2CCC(CNC(=S)Nc3cccc(OC)c3)C2)cc1 (stereo unspecified) 19.4%, COc1ccc(N2CCC(CNC(=O)Nc3ccc(Cl)cc3)C2)cc1 (stereo unspecified) 21.5%, CC(C)CN(C(=O)COC(=O)C1CC1)c1c(N)n(Cc2ccccc2)c(=O)[nH]c1=O 17.3%, Cc1c(Cl)cccc1NC(=O)CN1CCC(NC(=O)C2CCCCC2)CC1 8.83%, COc1ccc(OCC(=O)Nc2cccc(OC)c2)cc1 2.29%, CC(=Nc1ccccc1)Nc1ccccc1 9.53%, COc1cccc(NC(=O)CCC(=O)Nc2cccc(OC)c2)c1 11.8%, NC(=Nc1ccccc1)Nc1ccccc1 15.7%, NC(=O)C[n+]1cccc(/C=N/O)c1 2.56%, c1ccc(-c2nn3c(Cn4cnc5ccccc54)nnc3s2)cc1 -0.363%, COc1cc(/C=C2\SC(=S)N(C(C(=O)O)c3ccccc3)C2=O)cc(OC)c1OC (stereo unspecified) 27.9%, COc1ccc(/C=C2\SC(=S)N(C(Cc3ccccc3)C(=O)O)C2=O)cc1 (stereo unspecified) -3.2%, CCOc1ccc(/C=C2\SC(=S)N(C(C(=O)O)c3ccccc3)C2=O)cc1OC (stereo unspecified) 23.8%, COc1cccc(/C=C2\SC(=S)N(C(Cc3ccccc3)C(=O)O)C2=O)c1 (stereo unspecified) 33.3%, CCOc1ccc(/C=C2/SC(=S)N(C(C(=O)O)c3ccccc3)C2=O)cc1OCC (stereo unspecified) 19%, O=C(O)C(c1ccccc1)N1C(=O)/C(=C/c2cccs2)SC1=S (stereo unspecified) 19.8%
